Bioassay records from PubChem BioAssay.
Only some compounds are listed: those with a hit (about 1.4% of all), similar ones and a draw of the others.
S-ASM inh = human S-ASM enzyme inhibition; placental ASM, HMU-PC fluorogenic substrate, 60 min; Potency, µM (doses to about 57.5 µM), most hits filed as inhibitors; 340,000 tested, 0.006% active
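Fluorescence read-out (Ex 386 nm, Em 447 nm) after stopping the reaction at pH 10. Enzyme: ASM from human placenta; substrate HMU-PC0, 9 uM final; 60 min, 37 °C. Compound preincubation 10 min, ambient temperature.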
12-LOX inh = blocks human arachidonate 12S-lipoxygenase | purified 12hLO, xylenol orange hydroperoxide absorbance | Potency, µM (highest dose often 108 µM), most hits filed as inhibitors | 580,000 tested, 1.1% active | AID 1671190
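Purified human 12hLO (150 nM final) in 25 mM Hepes, 0.01% Triton X-100, pH 7.0 was preincubated 15 min at room temperature with compound. Then 40 uM arachidonic acid was added, 30 min. Hydroperoxide was read by Fe-XO absorbance ratio 573/405 nm.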
Vif-A3G inh = inhibitors of Vif-APOBEC3G interaction; HeLa A3G-eYFP + Vif (tagged APOBEC3G with the HIV-1 protein that degrades it), YFP fluorescence, overnight; 410,000 tested, 0.076% active; Q9HC16; Potency, µM (doses to about 46.1 µM), usual class: inhibitors; further: nearly all actives have a fitted effect of over 60% in size
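HeLa cells stably expressing Vif and C-terminally eYFP-tagged A3G, seeded overnight at 37 deg C, then exposed to compound by pintool overnight at 37 deg C. Rise in yellow fluorescence (Ex 488/Em 500-530, Acumen) marks blocked Vif-driven A3G degradation.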
pAkt inh = inhibitors of Akt phosphorylation; Neuro2A IGF-stimulated pAkt S473 HTRF, 20 min; stronger effect = lower value; activity change, % for hits at 50 µM; 360,000 tested, 0.32% active; AID 651550; in the data active means activity change below about -80%; inconclusive means mostly about -51% to -80%
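Neuro2A cells in DMEM with 0.5% FBS, overnight at 37 deg C, given compound at single 50 µM final, then IGF (6 nM final) for 20 min at 37 deg C. Lysed; phospho-Akt Ser473 by HTRF after 24 h, 665/615 ratio.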
Vif-APOBEC3F blk = blocks the Vif interaction with APOBEC3F; 390,000 tested, 0.2% active; AID 602313; Potency, µM (series often up to 46.1 µM); HeLa A3F-eYFP + Vif (tagged APOBEC3F with the HIV-1 protein that degrades it), YFP fluorescence increase; further: nearly all actives have a fitted effect of over 65% in size
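Fluorescence increase (Ex 488/Em 500-530) after overnight compound treatment at 37 deg C flags inhibition of Vif-driven A3F-eYFP loss in stable HeLa A3F-eYFP/Vif cells seeded overnight beforehand.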
PTAP TSG101 blk = blocks PTAP/TSG101 interaction to inhibit HIV-1 budding. 340,000 tested, under 10 active. Q99816. Fluorescence polarization, FITC-PTAP peptide / Tsg101 binding. AID 493005. Potency, µM (titrated, usually from 115 µM), most hits filed as inhibitors; active means well fitted inhibition curve with a large enough effect in the main read-out, with a control signal flat, not every such curve was filed as active; inconclusive means small, poorly fitted or top-dose-only effect, or effect the other way, or a change in a side signal; inactive means no such curve, though single readings can be large or run the other way
Target sequence (Q99816 whole entry, looked up): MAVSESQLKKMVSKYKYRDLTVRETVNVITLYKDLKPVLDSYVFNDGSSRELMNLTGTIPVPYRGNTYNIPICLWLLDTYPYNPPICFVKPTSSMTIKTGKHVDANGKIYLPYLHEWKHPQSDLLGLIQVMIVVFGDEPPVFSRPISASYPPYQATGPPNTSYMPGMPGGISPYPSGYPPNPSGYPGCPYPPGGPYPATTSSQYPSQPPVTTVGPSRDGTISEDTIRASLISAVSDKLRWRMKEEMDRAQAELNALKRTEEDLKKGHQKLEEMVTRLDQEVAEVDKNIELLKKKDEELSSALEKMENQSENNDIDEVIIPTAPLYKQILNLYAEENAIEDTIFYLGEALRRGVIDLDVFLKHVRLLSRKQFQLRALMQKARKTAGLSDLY
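Steps: Tsg101 binding domain dispensed (10 uM final), compounds pinned in DMSO, FITC-labeled PTAP-motif peptide added (50 nM final); after 20 min binding at room temperature, polarization measured.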
Large screens that a line does not name were inactive. Unless noted, the call rests on the fitted dose curve; in most records, active means well fitted curve in the direction sought with a large enough effect; inconclusive means small, poorly fitted or top-dose-only effect, or another doubt; inactive means no such curve, though single readings can be large; an effect the other way counts as inactive or inconclusive.

COCc1ccc(O)c2ncccc12	Vif-A3G inh 10µM
COc1cc(OC)cc(C(=O)OCC2C(COC(=O)c3cc(OC)cc(OC)c3)C2(Cl)Cl)c1 (stereo not drawn)	none (no result: S-ASM inh, Vif-A3G inh, pAkt inh, Vif-APOBEC3F blk, PTAP TSG101 blk)
CCCCNC(=S)NCc1ccc2c(c1)cc(C)n2C	12-LOX inh 39.8µM
COC(=O)C[N+]1(CC=C(C)C)CCCCC1	none (no result: S-ASM inh, Vif-A3G inh, pAkt inh, Vif-APOBEC3F blk, PTAP TSG101 blk)
COc1ccc(C(C)O)cc1CSc1nc2ccccc2s1 (stereo not drawn)	none (no result: S-ASM inh, Vif-A3G inh, pAkt inh, Vif-APOBEC3F blk, PTAP TSG101 blk)
COc1ccccc1CN1CCN(C(=O)c2ccco2)CC1	12-LOX inh inconclusive
Nc1nonc1C(=O)N1CCCN(C(=O)Nc2ccc(Cl)cc2)CC1	none (no result: S-ASM inh, Vif-A3G inh, pAkt inh, Vif-APOBEC3F blk, PTAP TSG101 blk)
COc1cc(/C=C2\SC(N)=NC2=O)cc(Cl)c1O	Vif-APOBEC3F blk 11µM
COC(CNC(=O)c1cccc(-n2c(=S)[nH]c3cc(Cl)ccc3c2=O)c1)OC	12-LOX inh 1.78µM
CC(C)CCNc1nc(C(=O)OCC(=O)NC(=O)NCC(C)C)cs1	none (no result: S-ASM inh, Vif-A3G inh, pAkt inh, Vif-APOBEC3F blk, PTAP TSG101 blk)
Nc1c(N(Cc2ccco2)C(=O)c2ccc(Br)cc2)c(=O)[nH]c(=O)n1Cc1ccccc1	12-LOX inh 28µM
O=C(Nc1cc(F)cc(F)c1)C1CCCCC1	none (no result: S-ASM inh, Vif-A3G inh, pAkt inh, Vif-APOBEC3F blk, PTAP TSG101 blk)
N#CC1=C(N)OC2=C(C(=O)CC(c3ccccc3Cl)C2)C1c1ccc(Cl)cc1 (stereo not drawn)	12-LOX inh 16µM (no result: S-ASM inh, Vif-A3G inh, pAkt inh, Vif-APOBEC3F blk, PTAP TSG101 blk)
Cc1ccc2nc(-c3ccccc3)cn2c1	12-LOX inh inconclusive
Cc1cccc(Nc2nc(-c3ccc4c(c3)CCN4S(C)(=O)=O)cs2)c1	12-LOX inh 35µM (no result: S-ASM inh, Vif-A3G inh, pAkt inh, Vif-APOBEC3F blk, PTAP TSG101 blk)
CC(C)NC(=O)CNC(=O)C(=O)Nc1ccc2cc[nH]c2c1	none (no result: S-ASM inh, Vif-A3G inh, pAkt inh, Vif-APOBEC3F blk, PTAP TSG101 blk)
Oc1ccccc1-c1nc(NCc2ccccc2)c2ccccc2n1	Vif-APOBEC3F blk 22.4µM
CN(C)c1ccc(-c2nc3ccc(Cl)cn3c2Nc2ccc3c(c2)OCCO3)cc1	12-LOX inh 5.62µM (no result: S-ASM inh, pAkt inh, PTAP TSG101 blk)
COCCCN1C(=O)N(Cc2nncn2C(C)C)C(=O)C12CCNCC2	12-LOX inh 17.8µM (no result: S-ASM inh, Vif-A3G inh, pAkt inh, Vif-APOBEC3F blk, PTAP TSG101 blk)
CCSC1=N/C(=C\C=C2/Oc3ccccc3N2CC)C(=O)S1	12-LOX inh inconclusive, Vif-A3G inh 7.08µM, Vif-APOBEC3F blk 6.31µM, PTAP TSG101 blk inconclusive
Cc1cc(NC(=O)CSc2nnc(-c3cccc(Cl)c3)o2)no1	none (no result: PTAP TSG101 blk)
N#Cc1c(-c2ccccc2)cc(-c2ccccc2)nc1SCC(=O)Nc1ccc(Cl)cc1	none (no result: S-ASM inh, pAkt inh, PTAP TSG101 blk)
O=C(O)c1cccc(NC(=S)NC(=O)C(c2ccccc2)c2ccccc2)c1	12-LOX inh 28.2µM
COc1ccc(/C=C2\SC(N)=NC2=O)cc1Br	none
Cc1ccccc1-c1nc(Nc2ccncc2)c2ccccc2n1	12-LOX inh 35.5µM (no result: S-ASM inh, Vif-A3G inh, pAkt inh, Vif-APOBEC3F blk, PTAP TSG101 blk)
CN1/C(=C\C=C(/C#N)C(=O)Nc2ccc(Cl)cc2)C(C)(C)c2ccccc21	Vif-A3G inh 7.08µM, Vif-APOBEC3F blk inconclusive, PTAP TSG101 blk inconclusive
O=C(CSC1CCCCC1)c1ccccc1Br	12-LOX inh 35µM (no result: S-ASM inh, Vif-A3G inh, pAkt inh, Vif-APOBEC3F blk, PTAP TSG101 blk)
CC1CCCC(NC(=S)NC(=O)c2ccccc2Br)C1C (stereo not drawn)	12-LOX inh 22µM
CC(C)(C)c1ccc(C(=O)N/N=C/Cc2ccccc2)cc1	none (no result: S-ASM inh, Vif-A3G inh, pAkt inh, Vif-APOBEC3F blk, PTAP TSG101 blk)
CCn1c2ccccc2c2cc(CN3CCN(C(=O)c4ccco4)CC3)ccc21	12-LOX inh 0.562µM
CC(C)Cn1c(SCc2noc(-c3ccccc3Cl)n2)nnc1N1CCOCC1	none (no result: S-ASM inh, Vif-A3G inh, pAkt inh, Vif-APOBEC3F blk, PTAP TSG101 blk)
O=C1CCN(S(=O)(=O)c2ccccc2)CCCN(Cc2ccccc2)CCN1	none (no result: S-ASM inh, Vif-A3G inh, pAkt inh, Vif-APOBEC3F blk, PTAP TSG101 blk)
COc1ccc(C(=O)Sc2ccc(C)cc2)cc1OC	none
O=C(c1ccccc1)c1ccccc1N1C(=O)C=CC1=O	12-LOX inh 7.94µM
Cc1c(C(=O)NNC(=O)c2csc(N3CCOCC3)n2)oc2ccccc12	none
CN1/C(=C\C=C(C#N)C#N)C(C)(C)c2ccccc21	Vif-APOBEC3F blk 11.2µM, PTAP TSG101 blk inconclusive
Oc1ccccc1-c1nc(NCc2cccnc2)c2ccccc2n1	Vif-APOBEC3F blk inconclusive
N#Cc1c(-c2ccc(Cl)cc2)cc(-c2ccccc2)nc1SCC(=O)O	12-LOX inh 11.2µM
Nc1c(N)c2ccccc2oc1=O	none
CN(C)c1ccc(-c2nc3cnccn3c2Nc2ccc3c(c2)OCCO3)cc1	none
